TRb SRC2 PPI = qHTS for Inhibitors of the Interaction of Thyroid Hormone Receptor and Steroid Receptor Coregulator 2; Thyroid hormone receptor beta (Homo sapiens), P10828; TRbeta-SRC2 peptide binding, fluorescence polarization; receptor liganded with 1 µM T3; Potency, µM (top dose mostly 106 µM), for the others: at the highest dose activity change, negative = inhibition, actives largely listed as inhibitors; actives 0.065% (n = 280,000);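 also: plate controls were bound peptide for no effect and peptide without receptor for full effect; nearly all actives have a fitted effect of over 50% in size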
Target sequence (P10828 whole entry, looked up): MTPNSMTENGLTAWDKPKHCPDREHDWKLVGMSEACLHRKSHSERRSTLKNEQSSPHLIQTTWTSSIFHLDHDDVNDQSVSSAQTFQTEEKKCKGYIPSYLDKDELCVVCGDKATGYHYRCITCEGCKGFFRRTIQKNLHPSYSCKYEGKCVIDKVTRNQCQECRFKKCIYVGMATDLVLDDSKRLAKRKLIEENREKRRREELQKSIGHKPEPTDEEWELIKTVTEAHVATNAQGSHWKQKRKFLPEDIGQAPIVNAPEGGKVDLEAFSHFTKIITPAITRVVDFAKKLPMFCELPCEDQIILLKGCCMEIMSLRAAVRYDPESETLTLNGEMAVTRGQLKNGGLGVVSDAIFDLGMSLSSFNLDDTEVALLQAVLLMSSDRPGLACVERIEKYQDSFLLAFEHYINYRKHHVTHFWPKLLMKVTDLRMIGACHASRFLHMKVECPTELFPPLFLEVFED
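Each compound concentration gave % activity, normalized to unbound and bound Texas Red SRC2 controls, from polarization read after 5 hr ambient incubation with T3-loaded human TRb LBD.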
Tau FP inhib = qHTS for Inhibitors of Tau Fibril Formation, Fluorescence Polarization | Microtubule-associated protein tau (Homo sapiens), P10636 | actives 0.39% (n = 280,000) | K18 P301L tau heparin fibrillization, Alexa594 FP, 6 h | AID 1468, 2008 | Potency, µM (titrated, usually from 57.7 µM), for inactives: at the top dose activity, negative = inhibition, usual class: inhibitors; also: nearly all actives have a fitted effect of over 55% in size
Target sequence (P10636 561-689 P618L limits assumed): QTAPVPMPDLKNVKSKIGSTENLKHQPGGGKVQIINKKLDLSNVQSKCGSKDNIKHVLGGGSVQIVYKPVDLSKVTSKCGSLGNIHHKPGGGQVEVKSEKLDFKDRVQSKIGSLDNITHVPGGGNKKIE
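Steps: dispense K18 P301L tau (15 uM plus 0.24 uM Alexa 594 tracer, final) in pH 7 sodium acetate; add compound; add heparin (20 uM final); incubate 6 hr, 37 C; add ThT (30 uM final); after 1 hr ambient, read FP.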
KDM4E inh = qHTS Assay for Inhibitors of Human Jumonji Domain Containing 2E (JMJD2E) | Lysine-specific demethylase 4E (Homo sapiens), B2RXH2 | JMJD2E catalytic domain, FDH-coupled NADH fluorescence (FDH is formaldehyde dehydrogenase) | AID 2147, 2009 | Potency, µM (highest dose often 57.1 µM), without a hit: at the highest dose activity change, negative = inhibition, most hits filed as inhibitors | actives 1.6% (n = 230,000); active = well fitted inhibition curve with a large enough effect, not every such curve was filed as active; inconclusive = small, poorly fitted or top-dose-only effect, or another doubt; inactive = no such curve, though single readings can be large or run the other way;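 also: 0% = wells with enzyme and -100% = buffer wells without enzyme; nearly all actives have a fitted effect of over 50% in size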
Tau fluor cs = Counterscreen qHTS for Inhibitors of Tau Fibril Formation, Fluorescence Polarization; tau K18 P301L Alexa594 fluorescence, heparin fibrillization; Potency, µM (highest dose often 57.7 µM), for inactives: at the top dose activity change, negative = decrease; actives 0.93% (n = 280,000); AID 1463, 2008; also: nearly all actives have a fitted effect of over 55% in size
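Human K18 P301L tau (15 uM unlabeled plus 0.24 uM Alexa 594-labeled, final) in 100 mM sodium acetate pH 7 was mixed with compound and 20 uM heparin and incubated 6 hr at 37 C.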
TR SRC2 fluor cs = Total Fluorescence Counterscreen for Inhibitors of the Interaction of Thyroid Hormone Receptor and Steroid Receptor Coregulator 2; actives 0.29% (n = 280,000); TRb/SRC2 Texas Red total fluorescence interference; Potency, µM (titrated, usually from 106 µM), inactives show top-dose fluorescence change, negative = quenching; active = well fitted curve in either direction with a large enough effect; inconclusive = small, poorly fitted or top-dose-only effect
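Human TRb ligand-binding domain at 0.6 uM with 20 nM Texas Red SRC2 peptide in Tris buffer containing 1 uM T3 and 5% DMSO, incubated with compound 5 h at ambient temperature. Total fluorescence (555/632 nm) calculated as parallel + 2 × perpendicular.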
Tau ThT inhib = qHTS for Inhibitors of Tau Fibril Formation, Thioflavin T Binding; Microtubule-associated protein tau (Homo sapiens), P10636; recombinant tau K18 P301L, heparin-induced fibrillization, ThT fluorescence; Potency, µM (top dose mostly 57.4 µM), for inactives: top-dose activity, negative = inhibition, actives largely listed as inhibitors; actives 2.1% (n = 270,000); also: nearly all actives have a fitted effect of over 55% in size
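ThT emission at 510 nm, taken 1 hr after adding 30 uM dye, quantifies aggregates formed when 20 uM heparin acts on human tau K18 P301L for 6 hr at 37 C.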
* hit, by the source's call; ? = inconclusive; / = no result given; ! = repeats disagree; [ ] = another dose, or the depositor's remark. Only some compounds are listed: those with a hit (about 3.5% of all), similar ones and a draw of the others. Unless noted, calls follow the shape of the dose curve; as a rule, active = well fitted curve in the direction sought with a large enough effect; inconclusive = small, poorly fitted or top-dose-only effect, or another doubt; inactive = no such curve, though single readings can be large; an effect the other way counts as inactive or inconclusive. Unless noted, % is scaled to controls: 0 for no effect and ±100 for the full control effect; potency is read from the fitted curve at half-maximal effect.

SMILES	TRb SRC2 PPI	Tau FP inhib	KDM4E inh	Tau fluor cs	TR SRC2 fluor cs	Tau ThT inhib
CN(Cc1nc(-c2ccccc2)no1)C1CCOCC1	2.7%	-0.9%	1.4%	-0.1%	-0.1%	4.2%
COc1ccc(N2CSC3=C(C#N)C(c4cccc(OC)c4OC)CC(=O)N3C2)cc1 (configuration not stated)	6.4%	?	?	-25.4%	3.7%	17.8µM*
Cc1cc(C)c(O)c(-c2cc(C(=O)Nc3ccc(S(=O)(=O)N4CCOCC4)cc3)[nH]n2)c1	7.8%	?	-6.4%	14.1µM*[quencher]	-3.0%	0.9%
CC(=O)n1cc(N(C(=O)CCl)c2ccc([N+](=O)[O-])cc2)c2ccccc21	-7.7%	-7.1%	-1.6%	?	-2.3%	28.2µM*
CC1=CC(=C2C(=O)c3ccccc3C2=O)C=C(C)N1Cc1ccco1	-13.3%	7.2%	-8.7%	-11.4%	-4.9%	17.8µM*
Nc1ccc([N+](=O)[O-])c(N)c1	1.8%	/	/	/	-3.3%	/
COC(=O)c1ccc(CC(=O)c2c(C)cc(O)cc2O)o1	-6.9%	?	17.8µM*	?	-6.0%	28.2µM*
CCn1c2ccccc2c2cc(NC(=O)CSc3nnc(-c4cccc(OC)c4)n3N)ccc21	6.7%	2.0%	-2.1%	15.8µM*[quencher]	-2.4%	?
Cn1cccc1/C=C1\SC(=S)N(NC(=O)c2cccc(Cl)c2)C1=O	-5.5%	-0.6%	-6.9%	?	-0.3%	3.98µM*
CCCC(C)NC(=O)c1cccc(Oc2ccccc2)c1 (configuration not stated)	-7.3%	2.8%	-1.6%	0.5%	-1.7%	0.9%
CCN=c1scc(-c2ccco2)n1/N=C/c1ccc(O)cc1	-16.5%	8.2%	-16.9%	14.1µM*[quencher]	-2.7%	7.08µM*
COc1ccc(N(C)C(=O)Cn2cnc3sc(C)c(S(=O)(=O)N4CCN(c5ncccn5)CC4)c3c2=O)cc1	-0.2%	-0.5%	/	-10.6%	0.4%	-2.0%
CCN(CC)c1ccc(/C=N/NC(=O)c2ccc(O)cc2)cc1	1.5%	16.2%	?	?	-1.7%	3.16µM*
COc1ccc(-c2cc(-c3ccc(OC)cc3)[nH]n2)cc1	-4.3%	-12.3%	-5.7%	?	-0.2%	?
O=C(N=Nc1c(O)n(Cc2ccccc2)c2ccccc12)c1ccc(O)cc1	-4.4%	-10.3%	-0.7%	?	-2.5%	14.1µM*
C=C(C)COc1ccc(-c2[nH]ncc2-c2ccc(OC)cc2)c(O)c1	-5.0%	?	?	11.2µM*[quencher]	-3.1%	-14.9%
COc1ccc(CCNC2CC(=O)N(CCc3ccc(OC)c(OC)c3)C2=O)cc1OC (configuration not stated)	-6.0%	-2.1%	-4.8%	-1.7%	-3.4%	-14.5%
O=[N+]([O-])c1cccc(-c2ccc(C(=S)N3CCOCC3)o2)c1	-3.3%	-9.5%	-21.4%	9.4%	-0.1%	11.8%
CCc1[nH]nc2c1C(Cc1ccccc1)C(C#N)=C(N)O2 (configuration not stated)	-3.9%	5.1%	-6.8%	-6.2%	-6.7%	-12.5%
COc1ccc(-c2nc(CS(=O)(=O)CC(=O)Nc3ccc(Cl)cc3)c(C)o2)cc1	-0.6%	-9.3%	-1.1%	-2.3%	-1.5%	-0.4%
C=CCN1C2=NCCCN2c2ccccc21	5.3%	3.3%	6.0%	-11.4%	-0.7%	-9.6%
Cc1cc(C)nc(NC(=O)c2ccc(Cl)cc2[N+](=O)[O-])c1	-6.0%	-7.9%	4.0%	-4.7%	3.9%	-0.2%
CCN(CC)c1ccc(C(=O)O)cc1	-6.4%	-20.7%	?	-15.9%	-2.2%	-8.7%
COc1ccc(C(=O)/C=C/c2cn(CC(O)CN(CC(C)C)CC(C)C)c3ccccc23)cc1 (configuration not stated)	9.2%	-12.7%	/	-29.7%	-1.5%	?
CN1CC=C2C(C#N)=C(N)C(C#N)(C#N)[C@H](c3cccc(Cl)c3)C2C1 (some centres not stated)	0.3%	?	?	-27.4%	0.5%	20µM*
SMILES	TRb SRC2 PPI	Tau FP inhib	KDM4E inh	Tau fluor cs	TR SRC2 fluor cs	Tau ThT inhib
CC(C)CCCCCCNC(=S)Nc1ccc(S(=O)(=O)N2CCOCC2)cc1	0.1%[53 µM]	25.1µM*	-5.0%	?	-1.6%[53 µM]	14.5%
COc1ccc(Cl)cc1C(=O)NCc1ccco1	1.0%	1.8%	0.0%	1.1%	-1.0%	/
CCN(C(=O)Cn1c(C(=O)OC)cc2sc(Cl)cc21)c1cccc(C)c1	-0.5%	-5.7%	/	-2.0%	-3.4%	-2.1%
COc1ccc(/C=N/NC(=O)CNC(=O)c2cccs2)cc1	-5.8%	0.5%	3.6%	-0.9%	-1.4%	-2.1%
CC1=CC(C)(C)N2C(=O)C(=Nc3ccc(O)cc3)c3cccc1c32	35.5µM*	28.2µM*	12.6µM*	?	3.0%	12.6µM*
Cc1ccc(-n2nc(C)c3c2OC(N)=C(C#N)C3c2ccc(C)o2)cc1 (configuration not stated)	-12.4%	?	25.1µM*	?	-2.8%	5.01µM*
Cc1cc(NC(=O)c2cc3cccc([N+](=O)[O-])c3[nH]2)ccc1F	16.7%	?	-5.9%	25.1µM*[quencher]	?	/
CCc1sc(N(C(=O)Cc2ccccc2)c2cccc(F)c2)nc1-c1ccc(C)cc1	7.8%	-7.4%	-0.6%	-9.8%	-2.1%	-9.5%
CCCN1C(=S)SC(C)(C)C1/[N+]([O-])=C/c1ccc(S(=O)(=O)NC)cc1 (configuration not stated)	1.3%	-2.4%	?	-14.8%	-0.4%	-11.7%
CC1=NN(c2ccccc2)C(=O)C1N=Nc1ccccc1 (configuration not stated)	0.5%	3.7%	7.1%	-9.7%	-5.4%	?
NC(=O)CC(NC(=O)Cc1cccc2ccccc12)c1ccc(NCc2ccc(F)c(F)c2)c([N+](=O)[O-])c1 (configuration not stated)	-2.5%	?	-10.2%	-28.6%	-1.7%	?
COCCCNC(=S)NNC(=S)NCCCOC	6.1%	-2.3%	-7.8%	3.0%	0.0%	-0.1%
CCOc1ccc(N2C(=O)CS/C2=C(\C(Cl)=C(Cl)Cl)[N+](=O)[O-])cc1	11.7%	?	0.2%	?	6.9%	15.8µM*
O=C(O)COc1ccccc1C(Nc1cccnc1)c1cc(Cl)c2cccnc2c1O (configuration not stated)	-3.6%	31.6µM*	-3.6%	-25.3%	-1.5%	17.8µM*
C#CCOc1c(Br)cc(/C=N/O)cc1OCC	-22.0%	-11.6%	9.2%	-6.7%	-0.3%	1.7%
Cc1ccc(NC(=O)CSc2nc(-c3cccs3)nc3cc(=O)[nH]n23)cc1	0.5%	-1.5%	/	2.2%	-1.3%	-1.6%
C=CCN(c1ccccc1)S(=O)(=O)c1cccc(C(=O)Nc2nc3ccccc3[nH]2)c1	5.2%	-11.3%	28.2µM*	-19.2%	-17.8%	10.0%
